Measurements as given in article PMC7862700, “An all-to-all approach to the identification of sequence-specific readers for epigenetic DNA modifications on cytosine”.

Columns and labels:
Assay in all cases: DAPPL (digital affinity profiling via proximity ligation, sequencing); 10 mM Tris-HCl pH 7.5, 50 mM NaCl, 1 mM DTT, 4% glycerol, room temperature, 30 min; GST-TFs on glutathione beads, 16-mer random dsDNA library, 0.1% formaldehyde crosslink after washing; high values mean tight binding
Conditions in all cases: protein: recombinant; tags: N-terminal GST; dsDNA, one strand shown
[1] = target: T1, FLI1 (Homo sapiens, UniProt Q01543 1-452)
T1 sequence: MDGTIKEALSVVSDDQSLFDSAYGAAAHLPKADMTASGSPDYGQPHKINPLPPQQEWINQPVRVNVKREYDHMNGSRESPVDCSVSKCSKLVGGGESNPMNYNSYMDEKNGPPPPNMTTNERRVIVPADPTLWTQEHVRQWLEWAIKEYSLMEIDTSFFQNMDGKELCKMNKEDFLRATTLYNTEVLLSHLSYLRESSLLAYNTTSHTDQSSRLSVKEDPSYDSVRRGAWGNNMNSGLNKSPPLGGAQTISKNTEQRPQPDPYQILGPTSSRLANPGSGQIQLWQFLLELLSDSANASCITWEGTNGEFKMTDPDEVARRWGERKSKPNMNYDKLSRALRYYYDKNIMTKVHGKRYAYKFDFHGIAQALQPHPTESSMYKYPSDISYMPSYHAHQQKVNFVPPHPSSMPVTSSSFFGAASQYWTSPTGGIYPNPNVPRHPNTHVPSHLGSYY
How it was run: (§1)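 The binding signal reported is, for every hexamer, its read frequency for a factor over its read frequency for the tag-only sample. Reads came from pools of yeast-expressed, GST-fused human transcription factors on glutathione beads, barcoded with DNA and mixed with that sample, which were incubated with 200 nmole of a random double-stranded 16-mer DNA library in Tris/NaCl/DTT/glycerol buffer at room temperature for 30 min. After washing, the pools were crosslinked with 0.1% formaldehyde, proximity-ligated with BsaI/T4 ligase for 1 h at 37 °C, PCR-amplified and sequenced on an Illumina NextSeq500.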

[2] = target: T2, ELK1 (Homo sapiens, UniProt P19419 1-428)
T2 sequence: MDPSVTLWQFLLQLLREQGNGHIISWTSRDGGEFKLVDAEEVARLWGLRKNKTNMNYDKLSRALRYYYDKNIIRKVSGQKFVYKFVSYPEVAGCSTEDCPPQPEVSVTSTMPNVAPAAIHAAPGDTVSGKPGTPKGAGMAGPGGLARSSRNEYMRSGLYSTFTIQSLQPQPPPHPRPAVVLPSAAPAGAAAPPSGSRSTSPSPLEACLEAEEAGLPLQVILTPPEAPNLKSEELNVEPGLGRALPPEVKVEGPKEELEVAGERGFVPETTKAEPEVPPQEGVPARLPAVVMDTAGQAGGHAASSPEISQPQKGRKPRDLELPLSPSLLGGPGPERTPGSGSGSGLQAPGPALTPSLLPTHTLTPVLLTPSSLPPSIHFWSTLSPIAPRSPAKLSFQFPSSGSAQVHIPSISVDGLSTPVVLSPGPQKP
How it was run: as §1

[3] = target: T3, GABPA (Homo sapiens, UniProt Q06546 1-454)
T3 sequence: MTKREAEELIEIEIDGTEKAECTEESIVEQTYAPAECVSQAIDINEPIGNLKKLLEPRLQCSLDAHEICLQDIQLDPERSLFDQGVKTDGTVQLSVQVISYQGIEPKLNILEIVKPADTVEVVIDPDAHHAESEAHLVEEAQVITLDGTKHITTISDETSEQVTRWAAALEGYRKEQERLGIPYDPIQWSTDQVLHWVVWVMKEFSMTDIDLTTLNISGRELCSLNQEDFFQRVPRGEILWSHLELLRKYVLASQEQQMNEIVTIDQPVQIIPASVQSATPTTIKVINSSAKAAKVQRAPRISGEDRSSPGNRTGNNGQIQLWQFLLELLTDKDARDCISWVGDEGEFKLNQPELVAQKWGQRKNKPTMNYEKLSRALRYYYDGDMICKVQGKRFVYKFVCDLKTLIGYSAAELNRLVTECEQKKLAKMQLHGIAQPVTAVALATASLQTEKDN
How it was run: as §1

[4] = target: T4, ERG (Homo sapiens, UniProt P11308 1-479)
T4 sequence: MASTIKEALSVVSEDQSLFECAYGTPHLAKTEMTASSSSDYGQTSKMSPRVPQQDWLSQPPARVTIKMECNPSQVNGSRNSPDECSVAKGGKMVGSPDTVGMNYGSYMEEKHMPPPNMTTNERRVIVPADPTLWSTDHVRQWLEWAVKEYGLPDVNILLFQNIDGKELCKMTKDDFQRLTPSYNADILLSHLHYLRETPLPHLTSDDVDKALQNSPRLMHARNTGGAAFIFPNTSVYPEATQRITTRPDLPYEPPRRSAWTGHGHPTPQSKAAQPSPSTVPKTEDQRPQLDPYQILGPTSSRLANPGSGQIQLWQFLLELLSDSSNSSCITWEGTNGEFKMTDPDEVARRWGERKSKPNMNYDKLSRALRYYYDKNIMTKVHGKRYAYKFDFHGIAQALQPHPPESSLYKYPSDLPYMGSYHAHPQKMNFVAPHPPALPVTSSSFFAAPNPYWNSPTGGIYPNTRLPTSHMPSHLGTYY
How it was run: as §1

[5] = target: ELF1 (Homo sapiens, UniProt P32519 1-619)
Chain of ELF1 (P32519 whole entry): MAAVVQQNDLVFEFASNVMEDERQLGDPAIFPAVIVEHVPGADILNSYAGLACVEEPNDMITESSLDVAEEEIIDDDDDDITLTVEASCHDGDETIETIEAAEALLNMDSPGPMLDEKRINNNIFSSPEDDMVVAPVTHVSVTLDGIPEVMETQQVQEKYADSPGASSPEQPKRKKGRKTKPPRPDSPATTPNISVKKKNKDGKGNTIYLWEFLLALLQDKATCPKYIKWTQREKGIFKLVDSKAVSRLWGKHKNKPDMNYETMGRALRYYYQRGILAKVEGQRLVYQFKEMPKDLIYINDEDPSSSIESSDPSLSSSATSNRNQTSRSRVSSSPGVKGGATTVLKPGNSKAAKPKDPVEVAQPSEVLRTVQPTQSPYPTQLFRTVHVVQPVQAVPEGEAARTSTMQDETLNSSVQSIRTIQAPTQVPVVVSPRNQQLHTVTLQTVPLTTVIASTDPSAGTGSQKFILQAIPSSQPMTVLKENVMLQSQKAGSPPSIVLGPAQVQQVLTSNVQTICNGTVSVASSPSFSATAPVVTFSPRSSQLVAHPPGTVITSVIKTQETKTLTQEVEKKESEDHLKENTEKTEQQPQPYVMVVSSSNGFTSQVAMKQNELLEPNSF
How it was run: as §1

[6] = target: T5, EHF (Homo sapiens, UniProt Q9NZC4 1-300)
T5 sequence: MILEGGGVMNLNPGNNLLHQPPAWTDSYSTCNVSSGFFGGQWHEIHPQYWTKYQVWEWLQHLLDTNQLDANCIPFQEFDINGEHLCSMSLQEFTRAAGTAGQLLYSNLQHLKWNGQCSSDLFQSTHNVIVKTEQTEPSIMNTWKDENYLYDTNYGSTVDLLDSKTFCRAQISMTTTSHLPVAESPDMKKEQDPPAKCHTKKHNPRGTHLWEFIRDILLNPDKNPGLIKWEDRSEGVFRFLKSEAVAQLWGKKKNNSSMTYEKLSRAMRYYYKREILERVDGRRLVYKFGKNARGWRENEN
How it was run: as §1

[7] = target: SPI1 (Homo sapiens, UniProt P17947 1-270)
How it was run: as §1

[8] = target: SPIB (Homo sapiens, UniProt Q01892 1-262)
Chain of SPIB (Q01892 whole entry): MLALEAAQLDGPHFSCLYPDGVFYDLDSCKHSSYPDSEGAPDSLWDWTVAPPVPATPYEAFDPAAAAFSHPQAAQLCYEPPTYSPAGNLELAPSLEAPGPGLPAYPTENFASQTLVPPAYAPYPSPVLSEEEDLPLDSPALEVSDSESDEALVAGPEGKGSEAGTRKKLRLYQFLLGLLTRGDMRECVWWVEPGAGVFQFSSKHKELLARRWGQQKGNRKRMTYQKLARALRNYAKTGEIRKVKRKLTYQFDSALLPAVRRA
How it was run: as §1

[9] = target: T6, ELK3 (Homo sapiens, UniProt P41970 1-407)
T6 sequence: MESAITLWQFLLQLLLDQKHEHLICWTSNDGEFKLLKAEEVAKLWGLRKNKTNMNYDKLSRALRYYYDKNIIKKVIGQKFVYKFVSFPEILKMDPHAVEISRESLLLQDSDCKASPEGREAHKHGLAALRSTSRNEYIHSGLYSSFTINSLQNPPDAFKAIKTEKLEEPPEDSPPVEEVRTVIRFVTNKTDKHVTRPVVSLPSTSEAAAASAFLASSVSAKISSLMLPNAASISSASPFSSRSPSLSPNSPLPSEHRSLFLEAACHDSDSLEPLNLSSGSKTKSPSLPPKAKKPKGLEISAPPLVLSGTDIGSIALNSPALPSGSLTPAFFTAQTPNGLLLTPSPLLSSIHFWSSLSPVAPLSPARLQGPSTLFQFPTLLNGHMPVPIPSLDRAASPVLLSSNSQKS
How it was run: as §1

Sequence | binding signal [1] | binding signal [2] | binding signal [3] | binding signal [4] | binding signal [5] | binding signal [6] | binding signal [7] | binding signal [8] | binding signal [9]
AATGTA | 1.19 fold enrichment (6-mer frequency, TF over GST control) | 1.09 fold enrichment (6-mer frequency, TF over GST control) | 1.1 fold enrichment (6-mer frequency, TF over GST control) | 1.17 fold enrichment (6-mer frequency, TF over GST control) | 1.16 fold enrichment (6-mer frequency, TF over GST control) | 1.22 fold enrichment (6-mer frequency, TF over GST control) | 1.12 fold enrichment (6-mer frequency, TF over GST control) | 1.2 fold enrichment (6-mer frequency, TF over GST control) | 1.17 fold enrichment (6-mer frequency, TF over GST control)
GCTCCT | 1.54 fold enrichment (6-mer frequency, TF over GST control) | 1.39 fold enrichment (6-mer frequency, TF over GST control) | 1.52 fold enrichment (6-mer frequency, TF over GST control) | 1.32 fold enrichment (6-mer frequency, TF over GST control) | 1.45 fold enrichment (6-mer frequency, TF over GST control) | 1.41 fold enrichment (6-mer frequency, TF over GST control) | 1.4 fold enrichment (6-mer frequency, TF over GST control) | 1.46 fold enrichment (6-mer frequency, TF over GST control) | 1.33 fold enrichment (6-mer frequency, TF over GST control)
GTTCTC | 1.36 fold enrichment (6-mer frequency, TF over GST control) | 1.18 fold enrichment (6-mer frequency, TF over GST control) | 1.4 fold enrichment (6-mer frequency, TF over GST control) | 1.27 fold enrichment (6-mer frequency, TF over GST control) | 1.28 fold enrichment (6-mer frequency, TF over GST control) | 1.22 fold enrichment (6-mer frequency, TF over GST control) | 1.33 fold enrichment (6-mer frequency, TF over GST control) | 1.35 fold enrichment (6-mer frequency, TF over GST control) | 1.19 fold enrichment (6-mer frequency, TF over GST control)
ATTTGA | 1.34 fold enrichment (6-mer frequency, TF over GST control) | 1.1 fold enrichment (6-mer frequency, TF over GST control) | 1.26 fold enrichment (6-mer frequency, TF over GST control) | 1.23 fold enrichment (6-mer frequency, TF over GST control) | 1.12 fold enrichment (6-mer frequency, TF over GST control) | 1.27 fold enrichment (6-mer frequency, TF over GST control) | 1.17 fold enrichment (6-mer frequency, TF over GST control) | 1.36 fold enrichment (6-mer frequency, TF over GST control) | 1.05 fold enrichment (6-mer frequency, TF over GST control)
ATAACA | 1.2 fold enrichment (6-mer frequency, TF over GST control) | 1.29 fold enrichment (6-mer frequency, TF over GST control) | 1.22 fold enrichment (6-mer frequency, TF over GST control) | 1.25 fold enrichment (6-mer frequency, TF over GST control) | 1.28 fold enrichment (6-mer frequency, TF over GST control) | 1.19 fold enrichment (6-mer frequency, TF over GST control) | 1.16 fold enrichment (6-mer frequency, TF over GST control) | 1.33 fold enrichment (6-mer frequency, TF over GST control) | 1.24 fold enrichment (6-mer frequency, TF over GST control)
ATGACT | 1.5 fold enrichment (6-mer frequency, TF over GST control) | 1.42 fold enrichment (6-mer frequency, TF over GST control) | 1.39 fold enrichment (6-mer frequency, TF over GST control) | 1.44 fold enrichment (6-mer frequency, TF over GST control) | 1.42 fold enrichment (6-mer frequency, TF over GST control) | 1.35 fold enrichment (6-mer frequency, TF over GST control) | 1.51 fold enrichment (6-mer frequency, TF over GST control) | 1.52 fold enrichment (6-mer frequency, TF over GST control) | 1.33 fold enrichment (6-mer frequency, TF over GST control)
ATGACC | 1.54 fold enrichment (6-mer frequency, TF over GST control) | 1.58 fold enrichment (6-mer frequency, TF over GST control) | 1.78 fold enrichment (6-mer frequency, TF over GST control) | 1.52 fold enrichment (6-mer frequency, TF over GST control) | 1.6 fold enrichment (6-mer frequency, TF over GST control) | 1.61 fold enrichment (6-mer frequency, TF over GST control) | 1.6 fold enrichment (6-mer frequency, TF over GST control) | 1.45 fold enrichment (6-mer frequency, TF over GST control) | 1.65 fold enrichment (6-mer frequency, TF over GST control)
